Compound activity from PubChem.
hcDAF-12 act – H. contortus DAF-12 activation, primary screen | HEK293 hcDAF-12 lit1-tk-luc reporter, luminescence; 0% DMSO, 100% Δ7-dafachronic acid | activation, % at 6.8 µM | hit rate 1.4% among 370,000;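 active = activation above the mean of all tested compounds plus 3 SD, cut at about 5.5% in these data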
ssDAF12 agonist – activates DAF-12 receptor from parasite S. stercoralis; HEK293 ssDAF-12/GRIP1 lit1-tk-luc reporter, luminescence; % of 3 µM dafachronic acid response; activation, % at 6.8 µM; hit rate 1% among 370,000;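 active = activation above the mean over all tested compounds plus 3 SD, cut at about 0.9% in these data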
hgDAF-12 ag – agonists of H. glycines DAF-12 nuclear receptor; HEK293 GAL4-hgDAF12 UAS-luciferase reporter, agonist luminescence; normalized to butyrate control; activation, % at 6.8 µM; hit rate 1.8% among 370,000;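 active = activation above a cutoff set at the mean of all screened compounds plus 3 SD, cut at about 10% in these data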
DAX1 inh-1 – inhibits human nuclear receptor DAX1. inhibition, % at 6.75 µM. hit rate 0.99% among 340,000. HEK293 Gal4-DAX1 luciferase reporter, luminescence;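 active = inhibition above the mean over all tested compounds plus 3 SD, cut at about 4.2% in these data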;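 also: inhibition shows as a rise in luminescence from relieved DAX1 repression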
Target sequence (P51843 207-470 limits assumed): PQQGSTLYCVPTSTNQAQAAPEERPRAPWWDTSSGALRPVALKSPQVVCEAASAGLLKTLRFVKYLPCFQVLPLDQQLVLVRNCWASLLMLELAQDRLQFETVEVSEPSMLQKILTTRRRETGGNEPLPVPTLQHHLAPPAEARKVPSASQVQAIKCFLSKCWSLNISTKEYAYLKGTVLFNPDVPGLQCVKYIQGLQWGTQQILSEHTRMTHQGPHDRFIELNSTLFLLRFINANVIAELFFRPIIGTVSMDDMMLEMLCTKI
SMARCA2 act – activators of SMARCA2 function; MG213 cells, MMTV-luciferase reporter, dexamethasone, overnight; activation, % at 9.1 µM; hit rate 1% among 370,000; in the data active = activation above about 7.8%
DAX1 inh-2 – DAX1 (NR0B1) inhibition, primary screen | HEK293T StAR-luciferase reporter, SF-1/DAX-1 repression relief | inhibition, % at 6.8 µM | hit rate 1.1% among 370,000 | AID 652010;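 active = inhibition above the mean over all tested compounds plus 3 SD, cut at about 3.6% in these data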;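 also: higher inhibition means more luminescence from relief of DAX-1 repression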
DAX1 inh confirm – confirmation of human DAX1 (NR0B1) inhibitors. hit rate 87% among 2,400. HEK293T StAR-promoter luciferase reporter, SF-1/DAX-1 repression. inhibition, % at 6.8 µM. shares compounds with DAX1 inh-2;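 active = inhibition above the average of every tested compound plus 3 SD, cut at about 3.8% in these data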;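 also: active compounds raise luminescence by relieving repression of the StAR reporter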
SF1 AF2mut Luc – nonselective inhibitor or artifact in SF-1 mutant DAX1 counter-screen. shares compounds with DAX1 inh-2. HEK293 StAR-luciferase, SF-1 AF2 mutant, luminescence. inhibition, % at 6.8 µM. hit rate 78% among 2,400;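 active = inhibition above the mean of all tested compounds plus 3 SD, cut at about 3% in these data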
SMARCA2 act conf – SMARCA2 activation, confirmation screen | shares compounds with SMARCA2 act | MG213 cells, MMTV-luciferase with dexamethasone, luminescence, overnight; MG213 cells expressing E1A, Rb sequestered; DMSO wells 0%, reference activator 100% | activation, % at 9.1 µM | hit rate 30% among 3,500;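 active = activation above its plate's cutoff, the mean activation of tested wells plus 3 SD, cut at about 7.9% in these data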
VP16 Luc act – counter-screen for SMARCA2 activators: GAL4-VP16 luciferase reporter activation | HEK293 GAL4-VP16 pG5luc reporter, luciferase luminescence; scaled: DMSO wells 0%, SAHA wells 100% | activation, % at 9.1 µM | hit rate 41% among 3,500 | shares compounds with SMARCA2 act;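 active = activation above the solvent-only control well mean plus 3 SD, averaged across control plates, cut at about 5.2% in these data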
Hits are given with their value; i = inactive; nt = not tested or not shown. Shown are actives, neighbours in structure and some others; about 4.8% of the full set was active somewhere.

SMILES	hcDAF-12 act	ssDAF12 agonist	hgDAF-12 ag	DAX1 inh-1	SMARCA2 act	DAX1 inh-2	DAX1 inh confirm	SF1 AF2mut Luc	SMARCA2 act conf	VP16 Luc act
O=C(c1ccc(Cl)cc1)C1CCN(C(=O)c2ccc(F)cc2)CC1	i	i	i	i	i	i	nt	nt	nt	nt
O=C/C(=C\Nc1ccc(Br)cc1)c1nc2ccccc2o1	i	i	i	i	i	i	nt	nt	nt	nt
Cc1ccccc1CC(=O)N1CCCC1	i	i	i	i	i	i	nt	nt	nt	nt
CCN(CC)CCCNc1nc2cc(OC)c(OC)cc2c2nc(-c3ccccc3)nn12	i	i	i	i	i	i	nt	nt	nt	nt
Nc1cc(OCc2ccccc2)ccc1OCc1ccccc1	i	i	i	i	9.4	4.7	3.6	4.5	i	7.8
Cc1cccnc1NC(=O)c1sc2ccccc2c1Cl	i	i	13	i	8.5	10	11	5.3	18	7.8
CN(C)CCNC(=S)Nc1ccc(-c2nc3ccccc3[nH]2)cc1	i	i	13	i	8.3	5.0	12	8.7	16	5.9
O=C(CSc1nnc(NC(=O)c2ccccc2)s1)NCC1CCCO1 (centres undefined)	i	i	i	i	9.4	6.2	4.2	4.3	i	6.5
COc1ccc(-c2coc3cc(O)ccc3c2=O)cc1O	i	i	13	i	8.0	5.0	6.5	3.3	13	11
CC(C)C(=O)N1CCCC1(C)C(=O)N(C)Cc1cccc2ccccc12 (centres undefined)	i	i	i	nt	i	i	nt	nt	nt	nt
Cc1ccc(CC(=O)O/N=C(\N)c2ccccn2)cc1	i	i	11	i	8.9	5.0	4.0	3.2	9.7	8.4
CCC1CCCCN1CCCNC(=O)c1ccc(N2CCOCC2)c(NS(=O)(=O)c2ccc(OC)cc2)c1 (centres undefined)	i	i	i	i	i	i	nt	nt	nt	nt
CN(C(=O)c1cc2c(=O)n3ccccc3nc2n1C)C1CCCCC1	i	i	i	i	8.0	10	12	6.3	i	14
Cn1c2ccccc2c(=O)c2cc(NCCCN3CCOCC3)ccc21	i	i	11	i	15	5.1	15	10	18	8.7
CCC(O)c1cnc(OCc2ccccc2)nc1OCc1ccccc1 (centres undefined)	i	i	i	i	i	i	nt	nt	nt	nt
C=CCn1c2ccccc2c2nn(C)c(=S)nc21	i	i	i	i	i	i	nt	nt	nt	nt
Cc1ccc(CN2CCCCC(NC(=O)c3ccc(F)c(F)c3)C2=O)cc1 (centres undefined)	i	i	i	nt	i	i	nt	nt	nt	nt
O=C(NNC(=S)Nc1ccccc1)c1cccnc1	i	i	i	i	8.8	5.1	3.6	5.6	i	5.4
O=C(NCCc1ccc(Cl)cc1)c1ccc2nccnc2c1	i	i	i	i	9.4	5.4	8.2	7.9	9.6	9.9
CCn1c(=O)cc(SCC(=O)N2CCCCC2)c2ccccc21	i	i	i	i	i	i	nt	nt	nt	nt
CCc1cccc2c(C(=O)CN3C(=O)NC4(CCCCCC4)C3=O)c[nH]c12	i	i	i	i	11	13	10	i	13	i
CC(C)[C@H](NC(=O)c1ccc(Cl)c([N+](=O)[O-])c1)C(=O)NCc1ccc(Cl)cc1Cl	i	i	i	i	i	i	nt	nt	nt	nt
Cc1ccn2c(CN3CCOCC3)c(-c3ccccc3)nc2c1	i	i	i	i	i	i	nt	nt	nt	nt
